Out of some 360,000 compounds screened, about 3,500 (0.97%) were called active. Only a selection was taken, and actives are over-represented in it overall. Unmarked numbers belong to inactive results.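 Rule for the calls: active = activation above a per-plate cutoff, the mean activation of sample wells on that plate plus 3 SD (cut at about 8% in these data); inactive = the rest.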

Chain of Melanocortin receptor 4 (Homo sapiens) (P32245 whole entry, looked up): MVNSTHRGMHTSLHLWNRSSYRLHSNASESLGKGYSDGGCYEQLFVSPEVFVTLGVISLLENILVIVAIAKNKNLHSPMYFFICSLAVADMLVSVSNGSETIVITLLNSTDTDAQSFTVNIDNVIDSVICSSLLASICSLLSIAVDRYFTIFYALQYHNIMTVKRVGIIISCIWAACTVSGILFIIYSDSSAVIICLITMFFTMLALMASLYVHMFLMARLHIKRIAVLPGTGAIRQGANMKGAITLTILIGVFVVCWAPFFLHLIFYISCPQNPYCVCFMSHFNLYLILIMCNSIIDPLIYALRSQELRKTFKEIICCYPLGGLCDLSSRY

The test addresses Melanocortin receptor 4 (Homo sapiens) (UniProt P32245). The experiment in a line: activators of MC4R beta-arrestin recruitment – cell-based, luminescence, agonist arm of biased-ligand search, primary screen (AID 540308). The settings on record: U2OS MC4R beta-arrestin complementation, at 8.9 µM, stronger effect = higher value, percent of melanotan II response, DMSO zero.
Consider `CC1(C(=O)NCc2cccc3ccccc23)CCN1Cc1ccc(-c2ccccc2)o1` (stereo unspecified), for which the activation is -1.17%.

As to `O=C(NCCNc1ccc([N+](=O)[O-])cc1Cl)c1ccccc1F`, the activation was -1.37%.

For the molecule `CN(C)C(=O)c1cccc(-c2cnc3c(NC=O)cc(-c4ccc(C(=O)N5CCOCC5)cc4)cn23)c1`, the activation was 3.87%.

With `COc1ccc(-n2nnc3c(=O)n(CC(=O)OCc4ccccc4)cnc32)cc1`, the activation was 1.74%.

Regarding `COc1ccccc1-c1cc(NC(C)=O)c2ncc(-c3ccc(F)cc3)n2c1`, the activation was 10.3% (active).

With `CCc1nc2c(OCCC3CCCCC3)cccn2c1N(C)C(=O)c1ccco1`, the activation is 1.25%.

As for `COc1ccc(/C=N/NC(=O)Nc2ccc3nsnc3c2)c(OC)c1`, the activation is 13.5% (active).

Consider `CCOC(=O)c1c(C)oc2cc(Sc3ccccc3)c(O)c(O)c12`, for which the activation is 2.95%.

For the molecule `CC(=O)Nc1cc(-c2ccccc2F)cn2c(-c3cccc(C(F)(F)F)c3)cnc12`, the activation is 22.5% (active).

Turning to `CCCNC(=O)C1(C)CCN(Cc2ccc(Cl)c(Cl)c2)C1` (stereo unspecified), the activation is -2.21%.

As to `O=C(NCc1ccccc1Cl)c1csc([C@@H]2O[C@H](CO)[C@@H](O)[C@H]2O)n1`, the activation was -0.25%.

In the case of `COc1cncc(-c2cnc3sc(NCCc4ccccn4)nn23)c1`, the activation is -0.85%.

With `COC(=O)c1ccc(Sc2ccc(F)cc2)c(N)c1`, the activation is -1.17%.

For the molecule `CCCNC(=O)c1cc(C2CCCCN2S(=O)(=O)c2cn(C)cn2)on1` (stereo unspecified), the activation was -0.95%.

As for `Cc1ccc(NC(=O)c2ccco2)cc1`, the activation is -2.18%.

With `CCN(CC)c1ccc(C(=O)N/N=C/c2ccc(N3CCOCC3)cc2)cc1`, the activation is 26.7% (active).

Take `COc1ccc(-c2cc3nc(NCCOc4ccccc4)ccn3n2)cc1`: the activation is 4.13%.

For `CCN1CCC(O)(/C=C/c2ccc(C)cc2)C(C(=O)/C=C/c2ccc(C)cc2)C1` (stereo unspecified), the activation was -1.73%.

With `O=C(CCc1ccccc1)Nc1ccnn1C1CCN(Cc2ccc(OCCO)cc2)CC1`, the activation was 1.84%.

On to `CCOC(=O)C1CCCN(C(=O)c2ccc(C)c(F)c2)CC1` (stereo unspecified), for which the activation was -1.19%.

For the molecule `COc1ccc(C(N)c2csc(NC(=O)Nc3cccc(C(F)(F)F)c3)n2)cc1` (stereo unspecified), the activation was 9.99% (active).

`CC1(C(=O)NS(=O)(=O)C2CC2)CCCN(C(=O)CSc2ccccc2)C1` (stereo unspecified): the activation was 0.3%.

Turning to `CCCCC(=O)N(C)c1c(CC)nc2c(OCc3ccc(Cl)cc3Cl)cccn12`, the activation was 0.75%.

For `COc1ccc(C(=O)OCC(=O)N2CC(=O)Nc3ccccc32)cc1Br`, the activation was 0.65%.

Turning to `CC1(Oc2ccccc2-c2ccno2)CCN(Cc2ccc(-c3ccccc3)o2)C1` (stereo unspecified), the activation is -0.57%.

Regarding `CN1CCN(c2ncc3c(n2)CC(c2ccccc2F)CC3=O)CC1` (stereo unspecified), the activation was -1.94%.

Turning to `CCCCCC(O)c1cccc(OCc2ccc3ccccc3n2)c1` (stereo unspecified), the activation is 8.01%.

Turning to `Cc1ccc(F)c(NC(=O)CCOc2ccccc2C)c1`, the activation was -0.86%.

For `CCNC(=O)C1(C)CCN(C(=O)c2ccccc2)C1` (stereo unspecified), the activation was 1.33%.

With `Cc1cccc(NC(=O)Nc2cccc(Oc3c(F)c(F)c(F)c(F)c3F)c2)c1`, the activation was 15.8% (active).

On to `Cc1ccc(-n2nc3cc(Cl)c(NC(=O)c4ccco4)cc3n2)cc1`, for which the activation was 9.62% (active).

`CCc1nnc(NC(=O)CSCc2cc(=O)n3cc(C)sc3n2)s1`: the activation was -1.4%.

As to `CCSc1nnc(-c2cc3c(s2)-c2ccccc2CC3)o1`, the activation was -0.34%.

Take `Cc1cccc(-c2cnc(C(O)c3cc(C)cc(C)c3)[nH]2)c1` (stereo unspecified): the activation is -1.6%.

As for `CC1(C(=O)NS(=O)(=O)c2ccc(C#N)cc2)CCN1C(=O)c1ccc(C2CCCCC2)cc1` (stereo unspecified), the activation was -2.29%.

For `Cc1ccc(C)c(N2CCN(C(=O)CCCCCn3c(=S)[nH]c4ccc(N5CCOCC5)cc4c3=O)CC2)c1`, the activation is -2.66%.

Regarding `COc1ccc(CCCNC(=O)C2Cc3c(-c4cccc(C(N)=O)c4)ccnc3O2)cc1` (stereo unspecified), the activation was -1.12%.

In the case of `CCCNC(=O)c1cc(C2CCCN(C(=O)c3ccc4c(c3)CCO4)C2)on1` (stereo unspecified), the activation is -0.64%.

As for `COc1cc(CNc2ncnc3c2ncn3[C@H]2CN(Cc3cccs3)C[C@@H](CO)O2)cc(OC)c1OC`, the activation is 1%.

For `CC1(C)CN(Cc2cccnc2)C(=O)[C@H]1CC(=O)Nc1ccc(Br)cc1`, the activation was -2.67%.

As to `COc1ccc(-c2ccc(C(=O)NCCN3CCOCC3)c3occc23)c(C)c1`, the activation is -2.32%.

For the molecule `COc1cc(F)ccc1-c1cc(C(=O)NCC2CCCCC2)[nH]n1`, the activation is 1.24%.

Take `Cc1cc(=O)oc2c3c(cc(OCC(=O)NCC(O)c4ccccc4)c12)OC(C)(C)CC3` (stereo unspecified): the activation is 2.2%.

Take `CCc1nc2c(OCC(=O)C(C)(C)C)cccn2c1N(C)C(=O)c1ccccc1F`: the activation is -1.02%.

With `O=C(CCCN1C(=O)/C(=C\c2ccco2)SC1=S)Nc1cccc2ccccc12`, the activation was 13.9% (active).

For `CCCS(=O)(=O)NC(=O)C1(C)CCCN(C(=O)c2ccnc(Cl)c2)C1` (stereo unspecified), the activation is -0.96%.

With `CC(C)NC(=O)C1(C)CCCCN1Cc1cccc(C(F)(F)F)c1` (stereo unspecified), the activation is 1.6%.

Regarding `COc1ccc(NC(=O)c2cc(-c3ccc(C)o3)nc3ccccc23)cc1`, the activation is 9.46% (active).

As to `O=C(N[C@@H](Cc1ccccc1)C(=O)OCc1ccccc1)c1nc[nH]c1C(=O)N[C@@H](Cc1ccccc1)C(=O)OCc1ccccc1`, the activation was 0.69%.

Turning to `Cc1ccc(NC(=S)NC(=O)c2ccc(-c3ccccc3)cc2)cc1`, the activation was 8.85% (active).

With `CCN(CC)c1ncnc2c1ncn2[C@H]1CN(Cc2cccs2)C[C@@H](CO)O1`, the activation was 0.8%.

Turning to `Cc1nc2c(OCc3cccc(Cl)c3)cccn2c1N(C)CC1CC1`, the activation was -0.13%.

As for `CCN(CC)S(=O)(=O)c1ccc(C)c(NC(=O)COc2ccc(Br)cc2Cl)c1`, the activation was 13.4% (active).

For the molecule `OCCN1CCN(c2ncnc3c2ncn3[C@H]2CN(Cc3ccco3)C[C@@H](CO)O2)CC1`, the activation is -0.69%.

Consider `COc1cccc(-c2cnc3c(NC(C)=O)cc(-c4cccc(NC(C)=O)c4)cn23)c1`, for which the activation was 7.42%.

On to `Cc1oc2cc(Br)c(O)c(Br)c2c1C(=O)c1ccccc1`, for which the activation was -0.65%.

For the origin of these results see PubChem BioAssay AID540308 (The Scripps Research Institute Molecular Screening Center, 2011).
